High-throughput results as filed in PubChem.
Only some compounds are listed: those with a hit (about 21% of all), similar ones and a draw of the others.
Cycloheximide cs: counter-screen for Shiga toxin inhibitors: cycloheximide protein synthesis inhibition. cell reporter, cycloheximide protein synthesis inhibition counterscreen. 300,000 tested, 12% active. AID 2314. max response, %; in the data active = max response mostly above about 13%, no sharp cut-off; inactive = mostly below about 14%; also: read at 38.3 µM for the half of the compounds with a filed dose; 0% is about no effect
Shiga toxin inh: Shiga toxin inhibition. Vero cells, Shiga toxin protein synthesis inhibition reporter. inhibition, % at 38.7 µM. 290,000 tested, 9.2% active. AID 2315; in the data active = inhibition mostly above about 28%, no sharp cut-off; inactive = mostly below about 43%; also: 0% is about no effect
HCV inhibitor: inhibitors of hepatitis C virus infection | Potency, µM (series often up to 41.8 µM), for inactives: top-dose activity change, negative = inhibition, actives largely listed as inhibitors | 340,000 tested, 3.4% active | Huh7.5.1 HCVcc-Cre infection, luciferase reporter, 44 h; also: potency is read from the fitted curve at half-maximal effect; % is scaled to controls: 0 for no effect and ±100 for the full control effect
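After 44 h co-culture of compound, cells and HCVcc-Cre (~0.5 moi), substrate is added for 15 min at room temperature and luciferase measured over 15 sec. Cells were seeded at 1,000/well and pre-cultured 4 h.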
HCMV antiviral: inhibitors of human cytomegalovirus; HFF cells, HCMV-luciferase reporter, 72 h; stronger effect = lower value; AID 1259415; 410,000 tested, 4.5% active; activity change, negative = inhibition, % at 57.5 µM; in the data active = activity change below about -60%; inconclusive = no clear call, values can overlap the other calls; inactive = above about -39%; also: % is scaled to controls: 0 for no effect and ±100 for the full control effect
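After 16 h attachment at 37C, HFF cells received test compound and HCMV-luciferase (1 PFU/cell); reporter luminescence read 72 h later, data normalized against buffer-only and known inhibitor Salinomycin.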
Pf growth 48h: inhibits P. falciparum growth in the first generation, 48 h | P. falciparum luciferase growth in erythrocytes, 48 h | Potency, µM (series often up to 28.7 µM), inactives show top-dose activity change, negative = inhibition, actives largely listed as inhibitors | AID 504832 | 310,000 tested, 5.9% active; also: potency is read from the fitted curve at half-maximal effect; % is scaled to controls: 0 for no effect and ±100 for the full control effect
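Firefly luciferase activity from engineered P. falciparum reports growth; inhibitors lower the luminescent signal. Cultures contained 2% hematocrit erythrocytes at 0.1% final parasitemia.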
Pf growth 96h: inhibits malaria parasite growth, 96 h; P. falciparum luciferase reporter growth, 96 h; Potency, µM (doses to about 28.7 µM), inactives show at the highest dose activity change, negative = inhibition, most hits filed as inhibitors; 320,000 tested, 6.9% active; AID 504834; also: potency is read from the fitted curve at half-maximal effect; % is scaled to controls: 0 for no effect and ±100 for the full control effect
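Luminescence readout: decreased luciferase signal marks inhibited growth of reporter-expressing P. falciparum in infected red cells (2% hematocrit, 0.05% parasitemia final), exposed to compound two generations (96 h, 37 C, 5% CO2).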
The depositor's hits bear a star; ? = inconclusive; . = no result shown. Unless noted, calls follow the shape of the dose curve; as a rule, active = well fitted inhibition curve with a large enough effect; inconclusive = small, poorly fitted or top-dose-only effect, or another doubt; inactive = no such curve, though single readings can be large or run the other way.

SMILES | Cycloheximide cs | Shiga toxin inh | HCV inhibitor | HCMV antiviral | Pf growth 48h | Pf growth 96h
O=C1/C(=C/c2cccnc2)CCc2c1[nH]c1ccccc21 | 47.7* | 67.9* | -29.0% | -76.3* | 0.2% | ?
COc1cccc(CN(C)C(=O)c2ccc(NS(=O)(=O)c3ccc4[nH]c(=O)[nH]c4c3)cc2)c1OC | 1.3 | -4.6 | . | 2.8 | 12.0% | ?
Cc1nc(SCC(=O)Nc2cc(S(=O)(=O)N3CCOCC3)ccc2Cl)nc(C)c1C | . | . | -27.6% | -19.4 | ? | 14.7µM*
CCN(CCCNC(=O)Cn1ncc2c3ccccc3n(C)c2c1=O)c1cccc(C)c1 | . | . | . | 21.2 | . | .
COc1cc(NC(=O)c2cc(C(C)C)on2)c(OC)cc1Cl | 13.4* | 31.8 | 11.2µM* | 84.7 | 13.1µM* | -10.8%
Cc1cc(C)n2nc(C(=O)NNC(=O)c3ccc(Cl)cc3)nc2n1 | 30.7* | 33.7* | -3.4% | -21.4 | 40.9% | 70.9%
CC(C)(C)c1ccc(OCC(=O)N2CCN(C=O)CC2)cc1 | 1.8 | 12.4 | 17.8% | 9.1 | -11.3% | 1.9%
COc1cccc(C(C(=O)NC2CCCCC2)N(C(=O)Cc2cccs2)c2ccc(-n3cnnn3)c(OC)c2)c1 (stereo not drawn) | -1.1 | -4.4 | ? | -2.1 | 10.4µM* | 4.7%
CCOC(=O)c1cc(NC(=O)c2cccs2)ccc1N1CCOCC1 | 10.5 | -3.7 | ? | 7.3 | -19.3% | 21.2%
CCCCC(=O)NCc1ccc2c(c1)cc(C)n2C | 14.2 | 51.5* | -1.4% | 15.2 | 16.5% | 170.4%
CSc1cccc(NS(=O)(=O)c2ccc(-c3coc(C)n3)cc2)c1 | 12.2 | -1.7 | -22.4% | -26.4 | -6.7% | 4.65µM*
CCSc1nc(-c2ccc(OC)cc2)ccc1C#N | -2.4 | -8.0 | 10µM* | 26.0 | ? | 25.5%
CN(CC(=O)Nc1ccc(F)cc1)c1ccc(S(=O)(=O)N2CCCCC2)cc1[N+](=O)[O-] | -1.8 | 10.5 | ? | -25.0 | ? | ?
CCCCn1c(NS(=O)(=O)c2ccc(C)cc2)c(C(=O)OCC)c2nc3ccccc3nc21 | 1.9 | -15.4 | 15.3% | -18.2 | -2.6% | 1.9%
COc1ccc(C)cc1S(=O)(=O)N(CC(=O)NC1CCCC1)c1ccc(F)cc1 | -0.5 | -3.1 | 3.4% | 19.5 | 41.4% | 9.28µM*
CCOC(=O)[C@@H]1[C@H]2COc3cc(OC)ccc3[C@H]2N2C(=O)N(c3ccc(C)cc3)C(=O)[C@]12C | . | . | 1.0% | -22.4 | . | .
Cc1cccc(OCC(=O)N2CCCc3ccccc32)c1 | 5.5 | 2.0 | -0.3% | -9.1 | -8.5% | 0.0%
O=C(c1ccco1)N1N=C(c2ccncc2)CC1(O)C(F)(F)F (stereo not drawn) | -7.0 | -10.1 | 7.4% | ? | 17.6% | 5.22µM*
CC(=O)c1sc(NC(=O)CCS(=O)(=O)c2ccc(Cl)cc2)nc1C | . | . | 1.12µM* | 0.7 | -10.5% | -0.1%
COC(=O)c1scc(C)c1NC(=O)c1ccc(Cl)cc1 | -3.9 | 2.1 | ? | . | -6.1% | 42.2%
COc1cc(C(=S)N2CCOCC2)cc(OC)c1OC(=O)c1ccccc1Cl | . | . | . | 14.5 | . | .
Cc1onc(-c2ccccc2)c1CNC(=O)C1COc2ccccc2O1 (stereo not drawn) | -0.3 | -14.0 | 2.1% | -15.1 | 13.1µM* | ?
O=C(c1ccc(C(=O)N2CCOCC2)nc1)N1CCOCC1 | -2.5 | 10.3 | 6.9% | 13.4 | 0.9% | -24.6%
COc1cc2c(cc1OC)C(C)N(C(=O)C1=NN(c3cccc(C)c3)C(=O)CC1)CC2 (stereo not drawn) | -3.1 | -8.5 | -16.6% | -10.6 | ? | ?
Cn1c(/C=C/c2cccc(Br)c2)nc2ccccc2c1=O | 46.5* | 80.4* | -84.6% | -72.2* | ? | ?
SMILES | Cycloheximide cs | Shiga toxin inh | HCV inhibitor | HCMV antiviral | Pf growth 48h | Pf growth 96h
COc1cccc(NC(=O)COC(=O)c2c(F)cccc2Cl)c1 | 36.9* | 94.9* | -21.9% | -24.8 | 134.7% | 223.8%
Cc1nn(Cc2ccccc2Cl)c(C)c1NC(=O)c1cc(-c2ccc(F)cc2)on1 | -3.1 | -10.1 | 3.55µM* | 2.2 | 0.2% | ?
CCOc1ccc(C(=O)Nc2ccc(N3CCN(C(C)=O)CC3)cc2)cc1[N+](=O)[O-] | -2.9 | -9.9 | -17.5% | -33.3 | 0.0% | -11.4%
CCOC(=O)C1CCN(Cc2nnnn2CCc2ccccc2)CC1 | 40.6* | 45.9 | 10.5% | -38.4 | 92.4% | 0.0%
COc1ccc(Nc2nc3c(S(=O)(=O)c4ccc(Br)cc4)nnn3c3ccsc23)c(OC)c1 | . | . | . | -17.0 | . | .
CC(C)c1ccc(NC(=O)COC(=O)CC2CCCC2)cc1 | . | . | 33.1% | 0.0 | . | .
COc1ccc(C(C)=O)cc1CSc1nc2cc(C(=O)O)ccc2c(=O)n1Cc1ccccc1 | -4.3 | -1.9 | 33.5% | 12.0 | -0.5% | -32.5%
CCCn1c(C(C)Nc2nc(-c3cc(Cl)c(N)c(Cl)c3)cs2)nc2cc(Cl)c(N3CCCCC3)cc21 (stereo not drawn) | 1.2 | 1.7 | -16.2% | 3.2 | ? | 7.38µM*
CCS(=O)(=O)N1CCc2cc(C(=O)Nc3ccc(OC)c(Cl)c3)ccc21 | . | . | . | -1.8 | . | .
Nc1nonc1C(=O)NCCNCc1c(OCc2ccccc2F)ccc2ccccc12 | -5.4 | -18.7 | 14.1µM* | 6.3 | 4.65µM* | .
Cn1nc(-c2ccc3c(c2)OCCO3)c2ccccc2c1=O | -2.0 | -15.4 | -23.2% | -15.3 | 29.4% | -0.4%
CC(C)CNS(=O)(=O)c1cc2c3c(c1)CCC(=O)N3CCC2 | 14.8 | 7.3 | 3.6% | 24.3 | 6.3% | ?
CCCCc1ccc(NC(=O)CC(C)C)cc1 | 29.3* | 66.2* | -13.2% | -37.2 | ? | 22.5%
Cc1cccc(NS(=O)(=O)c2ccc(NC(=O)N3CCCCC3)cc2)c1 | -1.8 | 6.0 | . | 32.9 | -16.6% | -18.4%
CC1=CC(C)(C)N2C(=O)C(=O)c3cc(OC(=O)c4ccco4)cc1c32 | -5.3 | 14.8 | 18.0% | -87.8* | -12.1% | 92.1%
O=C(O/N=C1\CCCc2ccccc21)C1CC1 | -1.4 | -8.1 | ? | -6.6 | 102.6% | 18.3%
Cc1ccc(/C=C/c2nc3ccccc3n2S(=O)(=O)c2cccc(Cl)c2)cc1 | . | . | . | -81.7* | . | .
COC(=O)C(=Cc1ccc(OCc2ccc([N+](=O)[O-])cc2)c(OC)c1)C(=O)OC | 23.9* | 41.8* | 6.7% | 89.1 | ? | -1.8%
CCOCC(=O)Nc1ccc(Br)c(C)c1 | 31.5* | 76.1* | -12.4% | ? | 36.6% | 5.7%
Cc1ccc(Nc2c(N)c(=O)oc3ccccc23)cc1 | 21.9* | 57.1* | ? | 31.3 | ? | -23.1%
